Drawing on PubChem BioAssay (EPA / NIEHS), this text covers outcome and AC50 for 8 compounds.

Experiment [1] in a line: ATG_NFI_CIS: Attagene CIS-FACTORIAL HepG2 Assay for human Nuclear Factor I (NFI) (AID 2282989). The note with it: HepG2 cis-regulatory reporter, NFI response element transcription; actives raise or lower the signal. The method, boiled down:
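After transient transfection of HepG2 with cis-promoter reporter constructs and 24 h dosing, RNA is reverse-transcribed, amplified, 6-FAM end-labelled and HpaI-digested before capillary analysis. Bidirectional curve fitting against DMSO.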

The target of experiment [2] is Myc proto-oncogene protein (Homo sapiens) (UniProt P01106). Kind of experiment: ATG_Myc_CIS: Attagene CIS-FACTORIAL HepG2 Assay for human Myelocytomatosis (Myc) Proto-Oncogene Transcription Factor (AID 2282990). The settings on record: HepG2, Attagene cis-reporter transcription factor activity; actives raise or lower the signal. The method, boiled down: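 Cells of the HepG2 human liver line bear multiple cis-driven reporter transcription units. Reporter mRNA after 24 h exposure is reverse-transcribed, amplified, labelled and resolved by capillary electrophoresis, with gain- or loss-of-signal fitting relative to DMSO.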
Chain of Myc proto-oncogene protein (Homo sapiens) (P01106 whole entry, looked up): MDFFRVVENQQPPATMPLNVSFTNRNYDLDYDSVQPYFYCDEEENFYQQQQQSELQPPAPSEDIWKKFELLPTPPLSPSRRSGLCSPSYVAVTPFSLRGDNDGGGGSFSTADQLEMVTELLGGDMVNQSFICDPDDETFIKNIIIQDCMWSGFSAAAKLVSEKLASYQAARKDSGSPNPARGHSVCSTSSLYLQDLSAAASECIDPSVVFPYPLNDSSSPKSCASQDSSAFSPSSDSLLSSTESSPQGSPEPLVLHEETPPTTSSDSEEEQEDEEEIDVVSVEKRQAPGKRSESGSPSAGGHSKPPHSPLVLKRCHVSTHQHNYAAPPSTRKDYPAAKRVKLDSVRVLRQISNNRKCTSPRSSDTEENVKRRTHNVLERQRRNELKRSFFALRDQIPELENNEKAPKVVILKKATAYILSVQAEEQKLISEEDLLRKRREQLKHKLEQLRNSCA

A short description of experiment [3]: ATG_NF_kB_CIS: Attagene CIS-FACTORIAL HepG2 Assay for human Nuclear Factor Kappa B (NF-kB) (AID 2282991). The note with it: HepG2 Attagene cis-factorial NF-kB reporter mRNA; actives raise or lower the signal. The method, boiled down:
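Read-out: reporter transcript levels quantified by RT-PCR plus capillary electrophoresis of 6-FAM-labelled, HpaI-cut fragments. Transfected HepG2 cells, 24 h compound exposure, endogenous NF-kB-driven cis element; gain or loss scored versus DMSO.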

Experiment [4] is described as follows: ATG_NRF2_ARE_CIS: Attagene CIS-FACTORIAL HepG2 Assay for human Nuclear Factor Erythroid 2 Related Factor 2 (NFR2) response to Antioxidant Response Elements (ARE) (AID 2282992). The note with it: HepG2 Attagene ARE/NRF2 reporter, transcription factor activity; actives raise or lower the signal. In outline:
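Readout: reporter mRNA quantified by RT-PCR plus FAM-labelled primer extension, HpaI digestion and capillary electrophoresis, 24 h after dosing transfected HepG2 cells. Gain or loss of signal is fitted bidirectionally against DMSO baseline.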

Experiment [5] in a line: ATG_Oct_MLP_CIS: Attagene CIS-FACTORIAL HepG2 Assay for human Octamer-Binding Transcription Factor (Oct) (AID 2282993). The note with it: HepG2 Attagene cis-factorial Oct reporter, mRNA; actives raise or lower the signal. The method, boiled down: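 Cells of the HepG2 line express promoter-controlled reporter sequences whose mRNA levels, after 24 h treatment, are measured by RT-PCR and capillary electrophoresis. Increases and decreases are scored relative to DMSO.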

The target in experiment [6] is human Peroxisome Proliferator-activated Receptor alpha (PPARa), PPARA (gene 5465) (UniProt Q07869). Kind of experiment: ATG_PPARa_TRANS: Attagene TRANS-FACTORIAL HepG2 Assay for human Peroxisome Proliferator-activated Receptor alpha (PPARa) (AID 2283001; active means hit-call score of the fitted dose curve at least 0.9, where 1 is the maximum;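 on AC50: potency for gain of reporter signal over DMSO so agonist or activator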). The method, boiled down:
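Reporter transcripts quantified by RT-PCR plus capillary electrophoresis after 24 h treatment, fitted upward relative to DMSO. Cells: human HepG2 transiently carrying multiple GAL4-UAS reporter units driven by NR-Gal4 chimeras.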

The target of experiment [7] is human Peroxisome Proliferator-activated Receptor delta (PPARd), PPARD (gene 5467) (UniProt Q03181). Kind of experiment: ATG_PPARd_TRANS: Attagene TRANS-FACTORIAL HepG2 Assay for human Peroxisome Proliferator-activated Receptor delta (PPARd) (AID 2283002; active means hit-call score of the fitted dose curve at least 0.9, where 1 is the maximum). In outline:
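Cell-based TRANS reporter: HepG2, transient MRTU transfection, 24 h exposure. Readout = reporter mRNA (RT-PCR/CE, 6-FAM). Gain-of-signal fit vs DMSO control.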

In experiment [8] the target is human Retinoic Acid Receptor beta (RARb), RARB (gene 5915) (UniProt P10826). Kind of experiment: ATG_RARb_TRANS: Attagene TRANS-FACTORIAL HepG2 Assay for human Retinoic Acid Receptor beta (AID 2283004; active means hit-call score of the fitted dose curve at least 0.9, where 1 is the maximum). The method, boiled down:
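Transient transfection of HepG2 with multiple reporter units → chemical dosing, 24 h → total RNA isolation → RT with oligo(dT) → reporter-specific PCR, 6-FAM primer extension, HpaI digest → capillary electrophoresis. Positive direction vs DMSO control.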

In experiment [9] the target is Nuclear receptor subfamily 1 group I member 2 (Homo sapiens) (UniProt O75469). Kind of experiment: ATG_PXR_TRANS: Attagene TRANS-FACTORIAL HepG2 Assay for human Pregnane X Receptor (PXR) (AID 2283008; active means hit-call score of the fitted dose curve at least 0.9, where 1 is the maximum). In outline:
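Trans-factorial format: exogenous NR-Gal4 fusion activity, not endogenous factor, in transfected human HepG2 liver cells. After 24 h dosing, RNA isolated, reverse-transcribed, amplified and resolved by capillary electrophoresis; induction scored versus DMSO.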

Experiment [10] deals with human RAR-related Orphan Receptor beta (RORb), RORB (gene 6096) (UniProt Q92753). Kind of experiment: ATG_RORb_TRANS: Attagene TRANS-FACTORIAL HepG2 Assay for human RAR-related Orphan Receptor beta (RORb) (AID 2283010; active means hit-call score of the fitted dose curve at least 0.9, where 1 is the maximum). The method, boiled down:
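Read-out is reporter mRNA induction, quantified by RT-PCR with fluorescent capillary electrophoresis, 24 h post-dose in transiently transfected HepG2 expressing exogenous NR-Gal4 chimera. Activity fitted upward versus DMSO.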

Experiment [11] is described as follows: BSK_3C_TissueFactor: BioMAP Diversity Plus: 3C Assay for Tissue Factor Biomarker Activity (AID 2282997). The note with it: BioMAP 3C HUVEC, tissue factor biomarker readout; actives raise or lower the signal. The method, boiled down:
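After a 24 h chemical exposure of primary human umbilical vein endothelial cells, Tissue Factor levels were quantified by ELISA.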

The nature of experiment [12]: BSK_3C_uPAR: BioMAP Diversity Plus: 3C Assay for Urokinase-type plasminogen activator receptor (uPAR) Biomarker Activity (AID 2282998). The note with it: BioMAP 3C HUVEC, uPAR biomarker ELISA; actives raise or lower the signal. The method, boiled down:
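Endothelial primary cells of human umbilical vein origin received test chemical; 24 h later uPAR was assayed by ELISA. Fitting was bidirectional, DMSO as negative control.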
A general note: In an ELISA, binding on a coated surface is turned into a signal by an enzyme label.

A short description of experiment [13]: BSK_3C_VCAM1: BioMAP Diversity Plus: 3C Assay for Vascular cell adhesion molecule 1 (VCAM1) Biomarker Activity (AID 2282999). The note with it: BioMAP 3C HUVEC, VCAM1 ELISA, cytokine-stimulated; actives raise or lower the signal. In outline: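 Activity fitted in both directions relative to DMSO, with ELISA measurement of the surface marker on primary HUVEC (3C) at 24 h post-treatment; parallel SRB staining (0.1% SRB, TCA-fixed, 560 nm) flagged overt cytotoxicity.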

A short description of experiment [14]: BSK_4H_Eotaxin3: BioMAP Diversity Plus: 4H Assay for Eotaxin 3 Biomarker Activity (AID 2283000).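 On outcome: CCL26 protein level quantified by ELISA in parallel with SRB cytotoxicity check.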 The note with it: primary human endothelial cells (HUVEC); actives raise or lower the signal. In outline: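 Chemicals were added to human umbilical vein endothelium cultures, and Eotaxin-3 was quantified by ELISA at 24 h. Values were derived by bidirectional fitting with DMSO serving as negative control and activity baseline.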

Read-out in experiment [15]: Intercellular Adhesion Molecule 1 (ICAM1), ICAM1 (gene 3383)
Kind of experiment: BSK_3C_ICAM1: BioMAP Diversity Plus: 3C Assay for Intercellular Adhesion Molecule 1 (ICAM1) Biomarker Activity (AID 2283003). The settings on record: primary human endothelial cells (HUVEC); actives raise or lower the signal. The method, boiled down:
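ELISA readout of ICAM1 in human umbilical vein endothelial cells in the 3C system, taken 24 h post-dose. Gain or loss of signal versus DMSO was fitted in both directions, with SRB total-protein staining run in parallel.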

Experiment [16] is described as follows: BSK_3C_Proliferation: Cell Proliferation Assessment in the BioMAP Diversity Plus: 3C Assay (AID 2283006). The note with it: primary human endothelial cells (HUVEC). In outline:
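Proliferation as total protein: sulforhodamine B (0.1%) stain of TCA-fixed subconfluent human umbilical vein endothelial cells, absorbance 560 nm, 48 h after dosing. Activity fitted in both directions against DMSO baseline.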

For experiment [17], the target named is human Retinoic Acid Receptor gamma (RARg), RARG (gene 5916) (UniProt P13631). Kind of experiment: ATG_RARg_TRANS: Attagene TRANS-FACTORIAL HepG2 Assay for human Retinoic Acid Receptor gamma (RARg) (AID 2283009; active means hit-call score of the fitted dose curve at least 0.9, where 1 is the maximum). The method, boiled down: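 Transactivation of exogenous RARg-Gal4 fusion measured as reporter transcript induction after 24 h in transfected HepG2 cells. RNA reverse-transcribed, amplified, fluorescently labeled and resolved by capillary electrophoresis; increase relative to DMSO.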
Chain of human Retinoic Acid Receptor gamma (RARg), RARG (gene 5916) (P13631 whole entry, looked up, the tested form may be a part): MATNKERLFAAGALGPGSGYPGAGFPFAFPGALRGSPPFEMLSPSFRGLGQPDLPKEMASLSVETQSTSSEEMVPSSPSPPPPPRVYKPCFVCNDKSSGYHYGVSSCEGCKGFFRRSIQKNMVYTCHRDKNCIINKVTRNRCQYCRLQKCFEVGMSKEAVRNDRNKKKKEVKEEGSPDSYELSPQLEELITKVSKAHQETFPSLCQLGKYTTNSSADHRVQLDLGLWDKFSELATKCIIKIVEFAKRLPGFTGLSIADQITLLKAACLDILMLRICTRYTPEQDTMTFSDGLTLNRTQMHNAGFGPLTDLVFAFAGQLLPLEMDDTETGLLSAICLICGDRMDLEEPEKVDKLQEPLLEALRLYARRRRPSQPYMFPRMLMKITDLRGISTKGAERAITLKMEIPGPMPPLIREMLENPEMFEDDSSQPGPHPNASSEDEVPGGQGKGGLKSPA

Experiment [18] addresses Peroxisome proliferator-activated receptor gamma (Homo sapiens) (UniProt P37231). Kind of experiment: ATG_PPARg_TRANS: Attagene TRANS-FACTORIAL HepG2 Assay for human Peroxisome Proliferator-activated Receptor-gamma (PPARg) (AID 2283007; active means hit-call score of the fitted dose curve at least 0.9, where 1 is the maximum). The method, boiled down: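 Read-out: reporter mRNA induction, detected by fluorescence after RT-PCR and capillary electrophoresis. Transiently transfected human HepG2 liver cells carrying a chimeric NR-Gal4 construct were dosed for 24 h; activity was fitted upward relative to DMSO.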

Experiment [19] concerns the target Cellular tumor antigen p53 (Homo sapiens) (UniProt P04637). Kind of experiment: ATG_p53_CIS: Attagene CIS-FACTORIAL HepG2 Assay for human p53 Transcription Factor (AID 2282994). The settings on record: HepG2 p53 cis-element reporter, Attagene mRNA; actives raise or lower the signal. In outline: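 Read-out: reporter mRNA by RT-PCR plus capillary electrophoresis with fluorescence detection. Human HepG2 liver cells carried transfected multi-reporter cis-element constructs, dosed 24 h. Gain or loss of signal fitted bidirectionally against DMSO control.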

What is called AC50 is the concentration giving half of the maximal activity seen.

Results filed as inconclusive are left out. Where a structure was tested more than once in an assay, its records may differ in their call. The source made the active and inactive calls. How the source made its calls, unless noted: active means hit-call score of the fitted dose curve at least 0.9, where 1 is the maximum; inactive means score below 0.9.

Chain of Cellular tumor antigen p53 (Homo sapiens) (P04637 whole entry, looked up): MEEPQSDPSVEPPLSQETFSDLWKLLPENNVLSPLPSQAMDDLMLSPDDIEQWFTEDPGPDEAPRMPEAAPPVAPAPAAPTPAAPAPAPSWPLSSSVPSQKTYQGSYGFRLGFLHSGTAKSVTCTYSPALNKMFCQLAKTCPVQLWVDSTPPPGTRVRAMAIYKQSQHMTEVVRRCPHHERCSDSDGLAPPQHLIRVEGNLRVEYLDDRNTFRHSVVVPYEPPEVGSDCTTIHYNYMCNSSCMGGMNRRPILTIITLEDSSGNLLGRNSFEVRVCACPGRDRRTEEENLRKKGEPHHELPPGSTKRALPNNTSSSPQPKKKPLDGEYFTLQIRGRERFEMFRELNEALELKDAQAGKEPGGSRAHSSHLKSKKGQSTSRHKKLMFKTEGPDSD
Chain of human RAR-related Orphan Receptor beta (RORb), RORB (gene 6096) (Q92753 whole entry, looked up, the tested form may be a part): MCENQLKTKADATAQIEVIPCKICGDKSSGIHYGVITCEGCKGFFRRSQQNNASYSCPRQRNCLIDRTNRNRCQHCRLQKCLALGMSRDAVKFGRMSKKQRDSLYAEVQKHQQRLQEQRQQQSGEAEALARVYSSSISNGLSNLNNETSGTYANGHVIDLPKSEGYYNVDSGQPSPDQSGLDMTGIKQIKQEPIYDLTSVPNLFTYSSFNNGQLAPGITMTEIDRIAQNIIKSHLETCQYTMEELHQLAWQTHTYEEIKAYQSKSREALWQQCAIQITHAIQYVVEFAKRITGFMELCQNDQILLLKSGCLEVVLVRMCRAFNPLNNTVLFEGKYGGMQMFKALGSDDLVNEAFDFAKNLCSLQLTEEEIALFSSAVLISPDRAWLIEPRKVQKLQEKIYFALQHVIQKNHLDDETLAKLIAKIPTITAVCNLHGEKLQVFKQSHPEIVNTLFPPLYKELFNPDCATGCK
Chain of Nuclear receptor subfamily 1 group I member 2 (Homo sapiens) (O75469 whole entry, looked up, the tested form may be a part): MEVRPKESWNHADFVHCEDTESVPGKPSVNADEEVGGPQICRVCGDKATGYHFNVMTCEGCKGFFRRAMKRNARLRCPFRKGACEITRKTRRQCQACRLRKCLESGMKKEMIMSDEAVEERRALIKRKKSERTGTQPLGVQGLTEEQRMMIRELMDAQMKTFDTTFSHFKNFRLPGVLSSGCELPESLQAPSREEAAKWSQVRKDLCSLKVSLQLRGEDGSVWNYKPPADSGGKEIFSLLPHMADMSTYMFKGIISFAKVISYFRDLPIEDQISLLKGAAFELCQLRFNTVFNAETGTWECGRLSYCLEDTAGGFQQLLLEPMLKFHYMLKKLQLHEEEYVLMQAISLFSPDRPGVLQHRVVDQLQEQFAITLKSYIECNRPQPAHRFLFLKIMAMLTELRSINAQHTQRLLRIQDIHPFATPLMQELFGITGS
Chain of human Peroxisome Proliferator-activated Receptor delta (PPARd), PPARD (gene 5467) (Q03181 whole entry, looked up): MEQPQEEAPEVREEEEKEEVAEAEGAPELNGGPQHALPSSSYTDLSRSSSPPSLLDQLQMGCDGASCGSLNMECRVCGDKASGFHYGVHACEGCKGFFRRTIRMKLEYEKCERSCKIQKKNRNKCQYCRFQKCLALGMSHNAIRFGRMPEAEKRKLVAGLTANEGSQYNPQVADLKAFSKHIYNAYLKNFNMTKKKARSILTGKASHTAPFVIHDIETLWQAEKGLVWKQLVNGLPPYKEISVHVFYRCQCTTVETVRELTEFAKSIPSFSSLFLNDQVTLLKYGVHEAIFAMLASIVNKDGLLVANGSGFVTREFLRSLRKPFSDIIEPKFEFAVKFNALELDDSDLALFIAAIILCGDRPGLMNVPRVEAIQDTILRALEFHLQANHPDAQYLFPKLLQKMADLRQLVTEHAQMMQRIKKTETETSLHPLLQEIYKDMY
Chain of human Peroxisome Proliferator-activated Receptor alpha (PPARa), PPARA (gene 5465) (Q07869 whole entry, looked up, the tested form may be a part): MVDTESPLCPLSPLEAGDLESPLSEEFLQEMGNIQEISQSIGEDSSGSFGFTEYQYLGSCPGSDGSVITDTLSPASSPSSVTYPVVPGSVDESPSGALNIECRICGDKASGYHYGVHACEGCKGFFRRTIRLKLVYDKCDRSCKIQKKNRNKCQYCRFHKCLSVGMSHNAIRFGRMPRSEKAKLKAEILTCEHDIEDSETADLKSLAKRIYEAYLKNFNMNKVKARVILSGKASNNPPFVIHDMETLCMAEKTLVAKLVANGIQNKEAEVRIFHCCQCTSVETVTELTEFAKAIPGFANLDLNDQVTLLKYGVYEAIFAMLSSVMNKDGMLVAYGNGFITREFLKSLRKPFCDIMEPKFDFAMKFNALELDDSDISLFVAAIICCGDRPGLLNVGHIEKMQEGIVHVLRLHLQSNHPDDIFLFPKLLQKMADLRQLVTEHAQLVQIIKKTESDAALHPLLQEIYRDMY
Chain of Peroxisome proliferator-activated receptor gamma (Homo sapiens) (P37231 whole entry, looked up, the tested form may be a part): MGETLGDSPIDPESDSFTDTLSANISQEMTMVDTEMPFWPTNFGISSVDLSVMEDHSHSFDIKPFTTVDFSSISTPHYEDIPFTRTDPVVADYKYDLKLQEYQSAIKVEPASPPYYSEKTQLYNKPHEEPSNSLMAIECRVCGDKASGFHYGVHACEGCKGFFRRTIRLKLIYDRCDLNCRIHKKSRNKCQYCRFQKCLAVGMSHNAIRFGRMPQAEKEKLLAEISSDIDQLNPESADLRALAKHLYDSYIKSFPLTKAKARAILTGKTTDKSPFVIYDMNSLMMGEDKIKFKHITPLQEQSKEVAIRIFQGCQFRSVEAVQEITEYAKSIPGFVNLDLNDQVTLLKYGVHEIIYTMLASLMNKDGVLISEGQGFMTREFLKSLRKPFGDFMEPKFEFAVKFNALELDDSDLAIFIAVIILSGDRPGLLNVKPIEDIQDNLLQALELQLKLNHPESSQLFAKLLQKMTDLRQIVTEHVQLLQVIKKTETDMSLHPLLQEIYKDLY
Chain of human Retinoic Acid Receptor beta (RARb), RARB (gene 5915) (P10826 whole entry, looked up): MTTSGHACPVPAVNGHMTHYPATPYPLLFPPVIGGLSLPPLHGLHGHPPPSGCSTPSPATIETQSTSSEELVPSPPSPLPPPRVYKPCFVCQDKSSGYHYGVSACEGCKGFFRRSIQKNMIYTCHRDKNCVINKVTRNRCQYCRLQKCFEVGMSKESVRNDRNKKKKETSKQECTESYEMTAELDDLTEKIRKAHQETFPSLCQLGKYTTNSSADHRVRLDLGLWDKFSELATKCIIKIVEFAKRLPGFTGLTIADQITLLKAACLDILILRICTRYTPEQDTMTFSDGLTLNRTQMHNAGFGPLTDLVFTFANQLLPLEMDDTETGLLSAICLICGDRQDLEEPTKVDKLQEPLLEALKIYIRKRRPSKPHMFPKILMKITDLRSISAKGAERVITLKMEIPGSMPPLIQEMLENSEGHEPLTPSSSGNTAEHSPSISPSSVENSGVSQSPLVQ

Take `CCCCC(CC)COC(=O)c1ccccc1` (stereo unspecified): the call in experiment [1], in experiment [2], in experiment [3], in experiment [4], in experiment [5] and in experiment [6] was inactive. The outcome in experiment [7], in experiment [8], in [9] and in experiment [10] was inactive.

In the case of `N#[N+]c1ccc2c(S(=O)(=O)[O-])cccc2c1O`, the compound was called inactive in experiment [1], in experiment [2], in experiment [3], in experiment [4], in experiment [5] and in experiment [11]. The result in [12], in experiment [13], in [14], in [6], in experiment [15] and in [16] was inactive. Further, the compound was classed as inactive in [17] and in [10].

On to `CCCCC(CC)COCC1CO1` (stereo unspecified), for which the call in experiment [1], in experiment [2], in [3], in experiment [4], in experiment [5] and in experiment [11] was inactive. The result in [12], in experiment [13], in [14], in experiment [15], in experiment [16] and in experiment [18] was inactive. Moreover, in experiment [14], the AC50 is 3.97 µM (active).

For `CCCCCCCC/C=C\CCCCCCCC(=O)OCCO`, the result in experiment [1], in [2], in experiment [5], in [7] and in experiment [9] was inactive. Also, the AC50 is 68.1 µM (active) in experiment [3], 40.8 µM (active) in experiment [4] and 8.71 µM (active) in [6].

For `CC1(C)O[C@@H]2C[C@H]3[C@@H]4C[C@H](F)C5=CC(=O)CC[C@]5(C)[C@H]4[C@@H](O)C[C@]3(C)[C@]2(C(=O)CO)O1`, the call in experiment [1], in experiment [2], in experiment [3], in experiment [4], in experiment [5] and in [19] was inactive. The compound was classed as inactive in experiment [7]. The AC50 in experiment [9] is 27 µM (active).

As to `CCCCCCCCCCc1ccccc1`, the call in experiment [1], in experiment [2], in [3], in experiment [4], in experiment [19] and in experiment [7] was inactive. In experiment [10], the call was inactive. For the same compound, the AC50 in experiment [5] is 53.6 µM (active).

Regarding `COCCCOCCCOC`, the compound was classed as inactive in experiment [1], in experiment [2], in experiment [3], in experiment [4], in [5] and in experiment [6]. For the same compound, the call in [7] and in experiment [9] was inactive.

As for `CO[Si](CCC1CCC2OC2C1)(OC)OC` (stereo unspecified), the compound was classed as inactive in experiment [1], in [2], in experiment [3], in [4], in [5] and in experiment [19]. Also, in experiment [18], the call was inactive.
